# Tests used:
# [1] = molecular target: Sphingosine kinase 1 (Homo sapiens) (UniProt Q9NYA1); details: at 1 µM;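 further: mean SPHK1 inhibition value reported from the GSK PKIS kinase panel screen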
# [2] = molecular target: T1, Sphingosine kinase 2 (Homo sapiens) (UniProt Q9NRA0); details: at 0.1 µM
# T1 sequence (whole entry): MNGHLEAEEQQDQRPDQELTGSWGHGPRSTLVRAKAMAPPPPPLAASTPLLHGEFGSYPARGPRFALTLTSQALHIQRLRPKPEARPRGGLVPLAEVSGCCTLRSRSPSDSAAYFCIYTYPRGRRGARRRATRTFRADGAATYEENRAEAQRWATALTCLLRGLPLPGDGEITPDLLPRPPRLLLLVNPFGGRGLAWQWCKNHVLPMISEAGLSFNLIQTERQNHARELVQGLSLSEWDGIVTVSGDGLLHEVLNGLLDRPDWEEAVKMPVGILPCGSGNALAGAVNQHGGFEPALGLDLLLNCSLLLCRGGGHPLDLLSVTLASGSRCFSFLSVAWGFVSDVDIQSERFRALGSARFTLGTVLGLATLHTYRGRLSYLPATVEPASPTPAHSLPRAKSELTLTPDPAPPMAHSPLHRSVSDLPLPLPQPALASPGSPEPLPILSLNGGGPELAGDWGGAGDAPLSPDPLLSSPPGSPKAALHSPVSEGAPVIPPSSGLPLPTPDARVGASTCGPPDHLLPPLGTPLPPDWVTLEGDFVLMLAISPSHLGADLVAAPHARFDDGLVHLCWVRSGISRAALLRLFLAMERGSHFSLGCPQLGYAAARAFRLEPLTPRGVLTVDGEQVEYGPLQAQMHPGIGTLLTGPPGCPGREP
# [3] = molecular target: T1, Sphingosine kinase 2 (Homo sapiens); details: at 1 µM
# [4] = molecular target: Casein kinase II subunit alpha (Homo sapiens) (UniProt P68400); details: at 0.1 µM
# [5] = molecular target: Casein kinase II subunit alpha (Homo sapiens) (UniProt P68400); details: at 1 µM
# [6] = molecular target: T2, Inhibitor of nuclear factor kappa-B kinase subunit alpha (Homo sapiens) (UniProt O15111); details: at 0.1 µM
# T2 sequence (whole entry): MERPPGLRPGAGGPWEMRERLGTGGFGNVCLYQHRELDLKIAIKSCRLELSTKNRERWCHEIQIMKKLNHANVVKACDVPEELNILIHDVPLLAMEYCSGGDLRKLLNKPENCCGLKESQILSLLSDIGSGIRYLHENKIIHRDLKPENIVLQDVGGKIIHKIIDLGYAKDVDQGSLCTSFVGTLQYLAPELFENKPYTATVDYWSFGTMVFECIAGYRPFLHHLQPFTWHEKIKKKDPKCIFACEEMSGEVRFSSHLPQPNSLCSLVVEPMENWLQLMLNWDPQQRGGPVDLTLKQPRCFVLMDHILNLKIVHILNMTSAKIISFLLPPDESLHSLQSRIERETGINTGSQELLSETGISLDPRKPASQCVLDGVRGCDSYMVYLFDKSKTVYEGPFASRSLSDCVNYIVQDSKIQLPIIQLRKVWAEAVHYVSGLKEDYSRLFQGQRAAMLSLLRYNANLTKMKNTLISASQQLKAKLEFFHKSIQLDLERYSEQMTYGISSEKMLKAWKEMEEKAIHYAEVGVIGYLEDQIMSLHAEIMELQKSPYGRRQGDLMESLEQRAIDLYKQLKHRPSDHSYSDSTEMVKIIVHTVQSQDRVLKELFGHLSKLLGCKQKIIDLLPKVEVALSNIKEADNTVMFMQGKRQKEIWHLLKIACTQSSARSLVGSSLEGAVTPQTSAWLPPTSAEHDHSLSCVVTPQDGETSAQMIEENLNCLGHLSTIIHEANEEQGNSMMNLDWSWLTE
# [7] = molecular target: T2, Inhibitor of nuclear factor kappa-B kinase subunit alpha (Homo sapiens); details: at 1 µM
# [8] = molecular target: T3, Inhibitor of nuclear factor kappa-B kinase subunit beta (Homo sapiens) (UniProt O14920); details: at 0.1 µM
# T3 sequence (whole entry): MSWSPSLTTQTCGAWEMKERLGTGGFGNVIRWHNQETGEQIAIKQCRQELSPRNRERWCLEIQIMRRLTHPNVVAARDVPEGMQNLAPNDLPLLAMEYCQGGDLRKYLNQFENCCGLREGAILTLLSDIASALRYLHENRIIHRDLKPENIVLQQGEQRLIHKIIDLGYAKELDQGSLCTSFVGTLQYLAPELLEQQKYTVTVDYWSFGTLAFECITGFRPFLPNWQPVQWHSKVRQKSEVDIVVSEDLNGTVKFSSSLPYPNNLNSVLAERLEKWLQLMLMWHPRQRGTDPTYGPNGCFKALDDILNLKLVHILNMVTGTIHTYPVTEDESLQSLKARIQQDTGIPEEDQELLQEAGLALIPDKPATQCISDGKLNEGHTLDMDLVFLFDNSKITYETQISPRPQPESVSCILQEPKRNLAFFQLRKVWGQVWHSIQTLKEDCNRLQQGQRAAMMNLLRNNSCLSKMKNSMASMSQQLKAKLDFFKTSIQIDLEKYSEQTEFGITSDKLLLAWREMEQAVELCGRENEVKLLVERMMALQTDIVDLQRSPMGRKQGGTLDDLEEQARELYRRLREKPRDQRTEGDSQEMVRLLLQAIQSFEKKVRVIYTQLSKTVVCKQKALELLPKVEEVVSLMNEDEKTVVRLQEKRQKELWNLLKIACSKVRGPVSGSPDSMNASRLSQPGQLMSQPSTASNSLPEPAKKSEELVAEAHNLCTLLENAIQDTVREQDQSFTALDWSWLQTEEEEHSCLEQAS
# [9] = molecular target: T3, Inhibitor of nuclear factor kappa-B kinase subunit beta (Homo sapiens); details: at 1 µM
# [10] = molecular target: T4, Inhibitor of nuclear factor kappa-B kinase subunit epsilon (Homo sapiens) (UniProt Q14164); details: at 0.1 µM
# T4 sequence (whole entry): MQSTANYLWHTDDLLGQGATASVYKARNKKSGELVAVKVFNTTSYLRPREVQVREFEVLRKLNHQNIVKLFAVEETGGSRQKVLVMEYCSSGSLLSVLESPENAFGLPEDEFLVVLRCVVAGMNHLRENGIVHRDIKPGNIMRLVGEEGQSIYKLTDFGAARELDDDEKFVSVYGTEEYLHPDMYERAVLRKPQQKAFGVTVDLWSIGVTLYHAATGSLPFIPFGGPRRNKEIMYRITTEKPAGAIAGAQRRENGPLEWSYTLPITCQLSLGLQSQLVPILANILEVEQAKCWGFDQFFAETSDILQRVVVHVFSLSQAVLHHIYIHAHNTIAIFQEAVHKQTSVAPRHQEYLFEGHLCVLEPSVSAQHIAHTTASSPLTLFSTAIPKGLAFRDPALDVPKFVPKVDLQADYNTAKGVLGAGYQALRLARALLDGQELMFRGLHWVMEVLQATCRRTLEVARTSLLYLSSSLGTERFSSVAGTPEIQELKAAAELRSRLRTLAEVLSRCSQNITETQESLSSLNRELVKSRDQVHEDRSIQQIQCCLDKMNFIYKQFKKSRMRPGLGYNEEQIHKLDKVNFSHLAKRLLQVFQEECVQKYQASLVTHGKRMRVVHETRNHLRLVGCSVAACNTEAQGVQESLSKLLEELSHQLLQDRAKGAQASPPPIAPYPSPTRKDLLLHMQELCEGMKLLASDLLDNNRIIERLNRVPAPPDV
# [11] = molecular target: T4, Inhibitor of nuclear factor kappa-B kinase subunit epsilon (Homo sapiens); details: at 1 µM
# [12] = molecular target: T5, Serine/threonine-protein kinase Nek1 (Homo sapiens) (UniProt Q96PY6); details: at 0.1 µM
# T5 sequence (whole entry): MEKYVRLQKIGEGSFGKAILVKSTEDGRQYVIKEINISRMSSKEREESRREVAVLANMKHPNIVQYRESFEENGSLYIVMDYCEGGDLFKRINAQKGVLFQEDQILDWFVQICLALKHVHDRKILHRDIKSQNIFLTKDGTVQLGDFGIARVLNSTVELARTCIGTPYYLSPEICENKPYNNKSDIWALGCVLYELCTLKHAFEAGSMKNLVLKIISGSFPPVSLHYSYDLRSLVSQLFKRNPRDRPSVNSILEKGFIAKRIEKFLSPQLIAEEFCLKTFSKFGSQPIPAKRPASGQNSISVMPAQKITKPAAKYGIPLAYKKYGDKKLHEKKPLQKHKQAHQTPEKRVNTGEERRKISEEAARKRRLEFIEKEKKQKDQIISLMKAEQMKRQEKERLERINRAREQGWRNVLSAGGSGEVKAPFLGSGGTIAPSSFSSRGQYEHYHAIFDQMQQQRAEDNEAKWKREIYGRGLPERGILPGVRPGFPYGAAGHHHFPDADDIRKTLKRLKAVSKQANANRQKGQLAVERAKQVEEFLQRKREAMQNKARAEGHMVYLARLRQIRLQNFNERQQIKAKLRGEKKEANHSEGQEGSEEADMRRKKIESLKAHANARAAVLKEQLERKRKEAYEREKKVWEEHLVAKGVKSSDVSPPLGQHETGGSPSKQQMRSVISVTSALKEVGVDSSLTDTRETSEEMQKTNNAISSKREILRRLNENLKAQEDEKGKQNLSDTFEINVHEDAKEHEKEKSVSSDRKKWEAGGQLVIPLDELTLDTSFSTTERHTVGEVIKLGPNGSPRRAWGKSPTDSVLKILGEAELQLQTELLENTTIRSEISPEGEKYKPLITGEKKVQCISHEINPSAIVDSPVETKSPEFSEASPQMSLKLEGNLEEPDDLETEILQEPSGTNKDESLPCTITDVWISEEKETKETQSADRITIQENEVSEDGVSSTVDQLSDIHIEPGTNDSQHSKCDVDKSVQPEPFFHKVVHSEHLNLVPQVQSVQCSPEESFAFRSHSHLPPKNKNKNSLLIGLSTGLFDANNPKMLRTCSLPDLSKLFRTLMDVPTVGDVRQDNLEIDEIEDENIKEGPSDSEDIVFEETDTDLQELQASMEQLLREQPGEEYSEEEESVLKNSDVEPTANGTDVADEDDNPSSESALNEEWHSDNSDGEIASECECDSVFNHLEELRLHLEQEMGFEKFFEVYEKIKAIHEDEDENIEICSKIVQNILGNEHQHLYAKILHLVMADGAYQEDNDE
# [13] = molecular target: T5, Serine/threonine-protein kinase Nek1 (Homo sapiens); details: at 1 µM
# [14] = molecular target: T6, Serine/threonine-protein kinase Nek2 (Homo sapiens) (UniProt P51955); details: at 0.1 µM
# T6 sequence (whole entry): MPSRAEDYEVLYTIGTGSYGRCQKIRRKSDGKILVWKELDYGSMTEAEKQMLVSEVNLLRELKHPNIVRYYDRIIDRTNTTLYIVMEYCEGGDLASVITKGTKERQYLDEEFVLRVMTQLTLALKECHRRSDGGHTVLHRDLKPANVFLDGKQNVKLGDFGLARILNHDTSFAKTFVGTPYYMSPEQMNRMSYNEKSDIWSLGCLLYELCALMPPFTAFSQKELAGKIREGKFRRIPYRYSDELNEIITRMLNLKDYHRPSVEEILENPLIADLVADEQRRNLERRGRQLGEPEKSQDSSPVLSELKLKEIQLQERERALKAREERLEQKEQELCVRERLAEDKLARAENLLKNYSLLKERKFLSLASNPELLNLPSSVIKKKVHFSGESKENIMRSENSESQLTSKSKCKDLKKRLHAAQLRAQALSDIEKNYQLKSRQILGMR
# [15] = molecular target: T6, Serine/threonine-protein kinase Nek2 (Homo sapiens); details: at 1 µM
# [16] = molecular target: Serine/threonine-protein kinase Nek6 (Homo sapiens) (UniProt Q9HC98); details: at 0.1 µM
# [17] = molecular target: Serine/threonine-protein kinase Nek6 (Homo sapiens) (UniProt Q9HC98); details: at 1 µM
# [18] = molecular target: Serine/threonine-protein kinase Nek7 (Homo sapiens) (UniProt Q8TDX7); details: at 0.1 µM
# [19] = molecular target: Serine/threonine-protein kinase Nek7 (Homo sapiens) (UniProt Q8TDX7); details: at 1 µM
# [20] = molecular target: T7, Serine/threonine-protein kinase Nek9 (Homo sapiens) (UniProt Q8TD19); details: at 0.1 µM;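 further: reported value is the mean percent inhibition of NEK9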
# T7 sequence (whole entry): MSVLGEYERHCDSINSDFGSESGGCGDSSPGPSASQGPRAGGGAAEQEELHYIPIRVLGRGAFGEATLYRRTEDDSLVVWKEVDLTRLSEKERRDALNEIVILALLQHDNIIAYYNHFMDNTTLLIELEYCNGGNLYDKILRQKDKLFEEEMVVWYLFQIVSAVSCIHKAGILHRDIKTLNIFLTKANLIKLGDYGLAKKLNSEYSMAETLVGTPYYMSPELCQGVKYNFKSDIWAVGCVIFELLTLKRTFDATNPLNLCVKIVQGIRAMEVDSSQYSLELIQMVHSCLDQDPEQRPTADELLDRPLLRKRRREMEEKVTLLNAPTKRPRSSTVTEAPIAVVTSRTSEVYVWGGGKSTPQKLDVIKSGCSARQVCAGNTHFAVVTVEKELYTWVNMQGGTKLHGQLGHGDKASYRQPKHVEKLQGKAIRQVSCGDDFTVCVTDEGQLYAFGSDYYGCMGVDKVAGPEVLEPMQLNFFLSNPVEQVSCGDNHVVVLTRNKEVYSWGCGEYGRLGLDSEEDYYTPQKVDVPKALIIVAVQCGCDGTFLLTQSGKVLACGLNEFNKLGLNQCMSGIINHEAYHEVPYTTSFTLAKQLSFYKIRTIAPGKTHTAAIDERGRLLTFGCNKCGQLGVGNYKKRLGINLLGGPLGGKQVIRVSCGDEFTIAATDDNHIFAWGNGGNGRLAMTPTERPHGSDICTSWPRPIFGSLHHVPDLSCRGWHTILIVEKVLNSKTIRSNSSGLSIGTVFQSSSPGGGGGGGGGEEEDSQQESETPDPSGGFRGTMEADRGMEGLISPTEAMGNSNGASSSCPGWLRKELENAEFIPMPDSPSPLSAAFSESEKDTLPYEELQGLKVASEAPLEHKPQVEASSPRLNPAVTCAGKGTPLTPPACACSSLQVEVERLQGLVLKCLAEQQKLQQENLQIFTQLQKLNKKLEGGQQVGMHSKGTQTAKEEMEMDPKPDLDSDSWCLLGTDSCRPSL
# Chain of Serine/threonine-protein kinase Nek6 (Homo sapiens) (Q9HC98 whole entry): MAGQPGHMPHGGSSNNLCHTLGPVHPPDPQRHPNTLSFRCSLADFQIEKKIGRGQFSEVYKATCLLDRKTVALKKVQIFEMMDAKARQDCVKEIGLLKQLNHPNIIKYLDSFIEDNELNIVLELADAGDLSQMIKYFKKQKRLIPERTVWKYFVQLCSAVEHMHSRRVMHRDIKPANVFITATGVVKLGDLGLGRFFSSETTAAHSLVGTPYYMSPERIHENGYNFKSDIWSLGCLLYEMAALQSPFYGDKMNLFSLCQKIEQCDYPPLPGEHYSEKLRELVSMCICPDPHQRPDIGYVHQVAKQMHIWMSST
# Chain of Casein kinase II subunit alpha (Homo sapiens) (P68400 whole entry, looked up): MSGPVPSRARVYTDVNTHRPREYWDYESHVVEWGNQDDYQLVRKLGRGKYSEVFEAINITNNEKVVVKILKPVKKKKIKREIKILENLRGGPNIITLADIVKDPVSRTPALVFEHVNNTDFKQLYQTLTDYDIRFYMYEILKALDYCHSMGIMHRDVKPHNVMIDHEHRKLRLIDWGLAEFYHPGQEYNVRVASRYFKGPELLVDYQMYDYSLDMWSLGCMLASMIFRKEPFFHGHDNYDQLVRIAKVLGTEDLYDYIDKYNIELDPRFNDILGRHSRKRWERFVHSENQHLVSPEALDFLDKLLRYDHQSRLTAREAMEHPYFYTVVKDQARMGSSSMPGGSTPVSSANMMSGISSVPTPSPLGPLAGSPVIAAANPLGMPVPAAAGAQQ
# Chain of Serine/threonine-protein kinase Nek7 (Homo sapiens) (Q8TDX7 whole entry, looked up): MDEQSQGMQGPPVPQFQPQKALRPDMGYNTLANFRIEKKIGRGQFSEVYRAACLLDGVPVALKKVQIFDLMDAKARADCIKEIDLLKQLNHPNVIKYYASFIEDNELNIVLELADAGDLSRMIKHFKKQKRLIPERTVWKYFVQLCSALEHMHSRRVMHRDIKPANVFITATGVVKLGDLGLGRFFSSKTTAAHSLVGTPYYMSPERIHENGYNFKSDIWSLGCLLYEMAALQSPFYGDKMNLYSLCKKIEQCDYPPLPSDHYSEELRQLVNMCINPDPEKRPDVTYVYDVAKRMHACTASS
# Chain of Sphingosine kinase 1 (Homo sapiens) (Q9NYA1 whole entry): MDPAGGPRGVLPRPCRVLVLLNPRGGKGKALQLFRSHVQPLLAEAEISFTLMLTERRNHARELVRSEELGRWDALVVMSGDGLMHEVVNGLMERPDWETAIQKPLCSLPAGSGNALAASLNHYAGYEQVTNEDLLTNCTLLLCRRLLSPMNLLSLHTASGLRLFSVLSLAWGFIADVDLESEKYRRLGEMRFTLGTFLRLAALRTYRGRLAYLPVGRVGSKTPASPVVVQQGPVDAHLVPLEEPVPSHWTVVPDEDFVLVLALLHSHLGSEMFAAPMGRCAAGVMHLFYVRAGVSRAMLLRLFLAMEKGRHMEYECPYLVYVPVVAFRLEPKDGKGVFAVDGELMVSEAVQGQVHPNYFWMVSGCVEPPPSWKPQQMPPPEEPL
smiles,measurement,setting,value
NS(=O)(=O)c1cccc(N/C=C2\C(=O)Nc3ccccc32)c1,inhibition,[1],-0.2%
same,inhibition,[2],0.81%
same,inhibition,[3],0.83%
same,inhibition,[4],2.24%
same,inhibition,[5],3.93%
same,inhibition,[6],4.81%
same,inhibition,[7],3.57%
same,inhibition,[8],6.37%
same,inhibition,[9],4.39%
same,inhibition,[10],6.35%
same,inhibition,[11],14.5%
same,inhibition,[12],2.63%
same,inhibition,[13],4.56%
same,inhibition,[14],5.64%
same,inhibition,[15],4.55%
same,inhibition,[16],1.86%
same,inhibition,[17],1.95%
same,inhibition,[18],6.51%
same,inhibition,[19],4.33%
same,inhibition,[20],5.97%

# — ChEMBL document CHEMBL1961873, “Compounds: GSK PKIS; Assays: Nanosyn kinase panel” (2012)
